Reference: the supplement of paper PMC11732987, “Enantioselective OTUD7B fragment discovery through chemoproteomics screening and high-throughput optimisation” (Communications Chemistry, 2025)

Experiments:
Assay in all cases: log2 ratio of Biotin-Ahx-Ub-VS probe labelling (fragment/DMSO); higher = less target engagement (more negative = stronger competition), active = hit call of the paper (q ≤ 0.05, log2 ratio ≤ -1)
Conditions in all cases: compound concentration: 200 uM; treatment time: 3 h
[1] = biological target: T1, USP19 (UniProt O94966)
T1 sequence (whole entry): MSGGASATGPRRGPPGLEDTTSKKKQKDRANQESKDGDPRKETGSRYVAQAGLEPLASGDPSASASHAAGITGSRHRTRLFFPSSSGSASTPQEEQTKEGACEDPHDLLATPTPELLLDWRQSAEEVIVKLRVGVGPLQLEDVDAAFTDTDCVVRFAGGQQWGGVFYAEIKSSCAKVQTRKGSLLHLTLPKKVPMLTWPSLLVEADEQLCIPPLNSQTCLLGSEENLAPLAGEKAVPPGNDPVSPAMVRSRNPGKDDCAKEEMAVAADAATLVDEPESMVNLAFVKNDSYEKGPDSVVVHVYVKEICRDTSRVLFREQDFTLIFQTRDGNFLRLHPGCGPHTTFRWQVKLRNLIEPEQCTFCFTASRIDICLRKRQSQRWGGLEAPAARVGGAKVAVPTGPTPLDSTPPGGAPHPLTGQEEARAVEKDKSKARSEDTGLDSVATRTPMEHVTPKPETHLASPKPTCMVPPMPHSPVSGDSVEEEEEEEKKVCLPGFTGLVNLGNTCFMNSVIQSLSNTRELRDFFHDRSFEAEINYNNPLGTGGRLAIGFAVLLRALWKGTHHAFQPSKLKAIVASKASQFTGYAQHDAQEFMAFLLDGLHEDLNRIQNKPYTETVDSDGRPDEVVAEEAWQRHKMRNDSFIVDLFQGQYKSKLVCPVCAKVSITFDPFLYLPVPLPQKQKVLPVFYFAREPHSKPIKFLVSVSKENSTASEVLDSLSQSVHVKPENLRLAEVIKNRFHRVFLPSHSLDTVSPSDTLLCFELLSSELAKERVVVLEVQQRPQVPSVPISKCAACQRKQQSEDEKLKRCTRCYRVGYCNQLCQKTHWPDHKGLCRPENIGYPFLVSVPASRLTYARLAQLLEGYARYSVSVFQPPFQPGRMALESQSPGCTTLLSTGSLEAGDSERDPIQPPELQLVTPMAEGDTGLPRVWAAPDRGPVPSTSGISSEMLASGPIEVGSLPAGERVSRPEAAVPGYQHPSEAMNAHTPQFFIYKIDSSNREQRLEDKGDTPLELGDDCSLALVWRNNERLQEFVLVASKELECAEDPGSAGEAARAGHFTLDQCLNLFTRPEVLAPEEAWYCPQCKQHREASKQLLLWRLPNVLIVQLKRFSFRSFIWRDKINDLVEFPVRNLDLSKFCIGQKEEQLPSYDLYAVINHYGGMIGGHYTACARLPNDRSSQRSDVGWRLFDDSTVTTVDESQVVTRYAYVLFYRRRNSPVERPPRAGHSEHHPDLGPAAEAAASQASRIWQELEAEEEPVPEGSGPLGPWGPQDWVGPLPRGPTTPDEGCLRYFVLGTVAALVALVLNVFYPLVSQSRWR
In short: (§1)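 Each value is an average log2 ratio of fragment to vehicle, tested by unpaired t-test. The underlying Spectronaut label-free quantities were global-median-normalised, and only proteins with ≥2 unique peptides were included. Triplicate HEK293T lysate samples (495 µg) were exposed to fragment at 200 µM or vehicle for 3 h, then to Biotin-Ahx-Ub-VS at 0.5 µM final for 1 h, before NeutrAvidin enrichment of labelled DUBs, LysC and trypsin digestion, and diaPASEF LC-MS/MS.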

[2] = biological target: USP24 (UniProt Q9UPU5)
Sequence of USP24 (Q9UPU5 whole entry): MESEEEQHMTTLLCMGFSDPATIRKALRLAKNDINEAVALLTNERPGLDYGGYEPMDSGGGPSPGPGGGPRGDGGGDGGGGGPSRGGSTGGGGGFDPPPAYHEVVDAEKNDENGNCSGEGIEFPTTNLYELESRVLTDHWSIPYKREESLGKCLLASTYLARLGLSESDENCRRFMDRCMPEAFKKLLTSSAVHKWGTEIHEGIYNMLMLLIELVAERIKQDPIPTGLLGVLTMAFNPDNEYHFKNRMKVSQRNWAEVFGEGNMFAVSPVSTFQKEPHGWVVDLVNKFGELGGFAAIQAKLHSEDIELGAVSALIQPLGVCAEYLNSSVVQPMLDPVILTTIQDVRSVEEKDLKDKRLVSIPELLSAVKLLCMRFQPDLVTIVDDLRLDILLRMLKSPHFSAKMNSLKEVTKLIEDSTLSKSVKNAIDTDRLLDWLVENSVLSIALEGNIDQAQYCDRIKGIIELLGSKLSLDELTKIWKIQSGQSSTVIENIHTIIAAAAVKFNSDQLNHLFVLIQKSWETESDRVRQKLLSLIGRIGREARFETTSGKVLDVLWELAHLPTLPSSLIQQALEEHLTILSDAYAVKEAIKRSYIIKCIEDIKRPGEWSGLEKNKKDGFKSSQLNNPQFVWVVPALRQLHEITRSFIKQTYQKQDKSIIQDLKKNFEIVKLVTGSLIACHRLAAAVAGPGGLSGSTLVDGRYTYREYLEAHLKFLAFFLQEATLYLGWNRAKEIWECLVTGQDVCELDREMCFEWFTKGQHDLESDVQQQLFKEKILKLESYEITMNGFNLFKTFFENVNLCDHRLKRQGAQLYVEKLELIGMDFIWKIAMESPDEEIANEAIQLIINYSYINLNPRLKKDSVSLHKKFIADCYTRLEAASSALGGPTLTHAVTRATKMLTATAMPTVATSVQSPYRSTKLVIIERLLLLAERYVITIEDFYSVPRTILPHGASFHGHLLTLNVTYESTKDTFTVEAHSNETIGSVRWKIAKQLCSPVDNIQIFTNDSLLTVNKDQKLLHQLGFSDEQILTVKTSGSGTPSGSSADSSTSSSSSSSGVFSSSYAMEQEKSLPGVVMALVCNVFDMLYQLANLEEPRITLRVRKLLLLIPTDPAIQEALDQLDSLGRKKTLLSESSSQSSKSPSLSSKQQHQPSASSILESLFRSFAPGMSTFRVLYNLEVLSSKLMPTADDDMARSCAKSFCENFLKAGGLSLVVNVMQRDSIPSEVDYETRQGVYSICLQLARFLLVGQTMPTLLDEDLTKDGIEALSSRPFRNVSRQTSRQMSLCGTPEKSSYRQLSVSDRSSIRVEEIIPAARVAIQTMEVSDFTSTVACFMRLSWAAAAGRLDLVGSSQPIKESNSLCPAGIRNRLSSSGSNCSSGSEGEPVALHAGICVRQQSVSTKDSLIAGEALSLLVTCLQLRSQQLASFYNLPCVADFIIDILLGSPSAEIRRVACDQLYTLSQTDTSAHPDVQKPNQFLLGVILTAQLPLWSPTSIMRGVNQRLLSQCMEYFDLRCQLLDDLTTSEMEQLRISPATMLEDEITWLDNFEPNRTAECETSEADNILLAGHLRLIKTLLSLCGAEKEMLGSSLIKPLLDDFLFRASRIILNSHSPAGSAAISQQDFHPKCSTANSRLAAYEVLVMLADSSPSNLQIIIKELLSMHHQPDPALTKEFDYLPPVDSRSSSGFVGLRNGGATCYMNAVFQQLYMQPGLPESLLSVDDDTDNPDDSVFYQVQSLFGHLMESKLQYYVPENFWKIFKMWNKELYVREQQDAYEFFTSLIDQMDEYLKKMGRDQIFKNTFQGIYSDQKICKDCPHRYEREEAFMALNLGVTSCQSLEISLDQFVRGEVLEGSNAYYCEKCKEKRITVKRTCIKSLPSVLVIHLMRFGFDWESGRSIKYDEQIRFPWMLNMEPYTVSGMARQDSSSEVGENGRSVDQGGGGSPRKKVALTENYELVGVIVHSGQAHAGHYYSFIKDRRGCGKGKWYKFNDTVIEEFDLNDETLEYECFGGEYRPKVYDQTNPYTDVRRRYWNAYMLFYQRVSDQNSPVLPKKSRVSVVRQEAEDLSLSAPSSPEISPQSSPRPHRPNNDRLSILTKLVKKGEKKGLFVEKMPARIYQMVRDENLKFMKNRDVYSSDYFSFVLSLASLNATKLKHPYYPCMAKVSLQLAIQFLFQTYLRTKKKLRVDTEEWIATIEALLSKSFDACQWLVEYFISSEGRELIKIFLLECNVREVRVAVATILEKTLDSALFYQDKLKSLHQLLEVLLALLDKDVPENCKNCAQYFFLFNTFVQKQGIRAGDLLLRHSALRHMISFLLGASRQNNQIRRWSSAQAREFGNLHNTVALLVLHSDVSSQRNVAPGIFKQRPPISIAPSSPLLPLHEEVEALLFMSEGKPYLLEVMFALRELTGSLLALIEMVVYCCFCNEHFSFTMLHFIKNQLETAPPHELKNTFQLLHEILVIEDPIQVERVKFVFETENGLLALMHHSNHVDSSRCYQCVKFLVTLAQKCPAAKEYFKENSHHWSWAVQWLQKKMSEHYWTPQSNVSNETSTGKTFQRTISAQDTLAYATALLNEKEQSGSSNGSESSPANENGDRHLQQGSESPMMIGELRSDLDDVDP
In short: as §1

[3] = biological target: T2, USP25 (UniProt Q9UHP3)
T2 sequence (whole entry): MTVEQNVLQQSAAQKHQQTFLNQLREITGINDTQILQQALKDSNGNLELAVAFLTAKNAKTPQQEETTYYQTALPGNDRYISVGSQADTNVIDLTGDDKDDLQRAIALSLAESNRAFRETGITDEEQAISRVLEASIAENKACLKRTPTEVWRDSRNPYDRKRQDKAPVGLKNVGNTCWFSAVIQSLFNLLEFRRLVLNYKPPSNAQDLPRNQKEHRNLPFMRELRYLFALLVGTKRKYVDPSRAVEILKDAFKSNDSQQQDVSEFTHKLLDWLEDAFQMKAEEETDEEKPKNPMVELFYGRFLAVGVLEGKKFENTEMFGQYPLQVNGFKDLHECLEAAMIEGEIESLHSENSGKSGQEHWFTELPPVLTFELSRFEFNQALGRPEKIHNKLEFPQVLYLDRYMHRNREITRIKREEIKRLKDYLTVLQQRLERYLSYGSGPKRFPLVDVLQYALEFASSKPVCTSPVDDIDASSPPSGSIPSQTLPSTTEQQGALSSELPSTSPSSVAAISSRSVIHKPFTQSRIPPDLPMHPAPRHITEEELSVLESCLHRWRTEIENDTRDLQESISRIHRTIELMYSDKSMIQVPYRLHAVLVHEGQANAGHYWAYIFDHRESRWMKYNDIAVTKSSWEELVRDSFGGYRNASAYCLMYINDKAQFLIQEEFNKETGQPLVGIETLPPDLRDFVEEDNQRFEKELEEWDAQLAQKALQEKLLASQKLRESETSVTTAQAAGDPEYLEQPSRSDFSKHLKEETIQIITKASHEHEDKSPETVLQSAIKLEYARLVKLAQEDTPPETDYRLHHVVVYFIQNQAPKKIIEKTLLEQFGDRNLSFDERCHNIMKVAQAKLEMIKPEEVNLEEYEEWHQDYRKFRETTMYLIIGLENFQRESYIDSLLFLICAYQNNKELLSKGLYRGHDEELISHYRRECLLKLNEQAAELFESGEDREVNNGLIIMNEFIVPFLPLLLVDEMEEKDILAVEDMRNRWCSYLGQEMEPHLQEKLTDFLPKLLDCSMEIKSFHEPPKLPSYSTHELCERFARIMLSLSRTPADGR
In short: as §1

[4] = biological target: T3, USP28 (UniProt Q96RU2)
T3 sequence (whole entry): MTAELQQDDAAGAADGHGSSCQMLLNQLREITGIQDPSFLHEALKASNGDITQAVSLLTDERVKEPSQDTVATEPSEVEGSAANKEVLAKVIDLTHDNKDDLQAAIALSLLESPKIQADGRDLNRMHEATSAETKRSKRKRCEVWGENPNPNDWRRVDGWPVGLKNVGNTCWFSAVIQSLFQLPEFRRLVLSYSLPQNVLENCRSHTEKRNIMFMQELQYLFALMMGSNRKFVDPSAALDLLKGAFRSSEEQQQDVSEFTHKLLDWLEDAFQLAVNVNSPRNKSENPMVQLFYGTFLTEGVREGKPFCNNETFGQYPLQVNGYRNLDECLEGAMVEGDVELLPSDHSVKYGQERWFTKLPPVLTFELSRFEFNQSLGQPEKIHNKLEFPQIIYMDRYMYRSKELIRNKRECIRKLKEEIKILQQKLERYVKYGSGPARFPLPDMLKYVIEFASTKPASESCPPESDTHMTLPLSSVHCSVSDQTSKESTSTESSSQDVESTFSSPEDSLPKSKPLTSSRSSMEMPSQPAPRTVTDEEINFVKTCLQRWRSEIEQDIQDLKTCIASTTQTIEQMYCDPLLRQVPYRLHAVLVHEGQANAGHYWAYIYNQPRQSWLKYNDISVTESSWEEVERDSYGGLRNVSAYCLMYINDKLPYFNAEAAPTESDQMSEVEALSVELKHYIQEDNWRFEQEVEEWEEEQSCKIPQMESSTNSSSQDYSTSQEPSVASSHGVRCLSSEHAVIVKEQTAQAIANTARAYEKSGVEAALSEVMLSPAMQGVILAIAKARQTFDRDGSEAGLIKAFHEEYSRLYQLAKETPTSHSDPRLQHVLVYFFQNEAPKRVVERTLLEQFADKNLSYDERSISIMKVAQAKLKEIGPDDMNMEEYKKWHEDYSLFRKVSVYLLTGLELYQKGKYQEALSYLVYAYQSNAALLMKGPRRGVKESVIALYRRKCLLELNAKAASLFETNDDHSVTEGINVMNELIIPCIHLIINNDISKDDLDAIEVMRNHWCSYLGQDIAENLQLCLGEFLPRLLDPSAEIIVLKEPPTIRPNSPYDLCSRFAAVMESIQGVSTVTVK
In short: as §1

Measured: log2 ratio of Biotin-Ahx-Ub-VS probe labelling

Cc1ncsc1CCNC(=O)CCl
inactive: [1] 0.249 | [2] 0.197 | [3] -0.144 | [4] 0.0198
